Assay [1] has as its target Lysosomal acid glucosylceramidase (Homo sapiens) (UniProt P04062). The assay is described as follows: Glucocerebrosidase-p2 (AID 348; in the data active = potency below about 10 µM; also: potency is read from the fitted curve at half-maximal effect). The following applies: purified GBA, blue fluorogenic substrate, 40 min. The method, boiled down: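 Normal human glucocerebrosidase (0.2 nM) with blue fluorogenic substrate (80 uM final) in citrate/phosphate pH 5.9 with 10mM sodium taurocholate, 0.01% tween-20; 40 min RT, NaOH/glycine stop; fluorescence Ex 365/Em 440; AC50 from a titration from 0.6 nM upwards.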

Assay [2] can be described thus: AP1 Signaling Pathway (AID 357). Also: % is scaled to controls: 0 for no effect and ±100 for the full control effect. The following applies: ME-180 AP-1-bla reporter, EGF-induced, beta-lactamase ratio, 5 h; at 7.69 µM (top of the series) unless noted. In outline:
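ME-180 cells with beta-lactamase reporter under AP-1 response element, stimulated with EC50 EGF; compounds tested in titration series, 5 h at 37 °C. CCF4 substrate added 2.5 h at room temperature; 460/530 nm emission ratio gave %activity and AC50.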

The nature of assay [3]: Stat Signaling Pathway (AID 446).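 Also: ME-180 cervical cancer cells given 40 pM IL-6 alongside compound; SIE-controlled beta-lactamase reporter measured as 460/530 nm FRET emission ratio; % is scaled to controls: 0 for no effect and ±100 for the full control effect.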 The following applies: ME-180 (cervical carcinoma) SIE beta-lactamase reporter, IL-6 stimulated, 5 h; at 7.69 µM (top of the series) unless noted. The method, boiled down:
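Compound effects on IL-6-induced STAT reporter activity were measured in ME-180 cells. After overnight culture, cells were co-treated with 40 pM IL-6 for 5 hrs before beta-lactamase substrate loading at room temperature.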

Assay [4] deals with Glucocorticoid receptor (Homo sapiens) (UniProt P04150). The assay is described as follows: GR-EFC Redistribution (AID 451; calls by dose curve; also: potency is read from the fitted curve at half-maximal effect). The following applies: CHO-K1 GR-EFC translocation, beta-gal luminescence, 2 h. The method, boiled down: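 Translocation of GR-ED fusion to nuclear EA restores b-gal, read by luminescence after 1 h room-temperature detection. Engineered CHO-K1 biosensor cells, 1,000/well, exposed 2 h at 37 C to titrations up to 46 uM final.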
Sequence of Glucocorticoid receptor (Homo sapiens) (P04150 whole entry, looked up, the tested form may be a part): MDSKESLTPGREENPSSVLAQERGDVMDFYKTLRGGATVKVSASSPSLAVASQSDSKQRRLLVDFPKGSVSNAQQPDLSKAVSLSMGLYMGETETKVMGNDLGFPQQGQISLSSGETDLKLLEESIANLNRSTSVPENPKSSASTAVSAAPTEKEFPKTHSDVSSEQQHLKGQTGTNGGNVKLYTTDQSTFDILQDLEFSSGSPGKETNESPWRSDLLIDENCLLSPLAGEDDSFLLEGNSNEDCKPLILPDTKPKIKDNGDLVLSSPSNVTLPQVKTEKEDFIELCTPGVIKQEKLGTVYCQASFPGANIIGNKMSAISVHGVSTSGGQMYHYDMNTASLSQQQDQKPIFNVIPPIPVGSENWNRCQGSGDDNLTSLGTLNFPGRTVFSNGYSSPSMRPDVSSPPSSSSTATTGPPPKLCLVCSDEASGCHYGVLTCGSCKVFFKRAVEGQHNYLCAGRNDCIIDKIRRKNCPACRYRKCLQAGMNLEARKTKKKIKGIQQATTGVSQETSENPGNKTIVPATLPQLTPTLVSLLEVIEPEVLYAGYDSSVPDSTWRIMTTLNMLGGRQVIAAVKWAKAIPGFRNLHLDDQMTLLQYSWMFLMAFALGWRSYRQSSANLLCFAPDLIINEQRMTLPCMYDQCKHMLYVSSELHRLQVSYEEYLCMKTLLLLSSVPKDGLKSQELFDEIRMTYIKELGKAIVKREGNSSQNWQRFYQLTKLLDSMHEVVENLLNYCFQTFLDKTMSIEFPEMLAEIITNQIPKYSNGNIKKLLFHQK

For assay [5], the target named is Mitogen-activated protein kinase 10 (Mus musculus) (UniProt Q61831). The assay is described as follows: JNK3 AlphaScreen Assay (AID 530).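 Also: kinase came from lysate of stimulated human HepG2 cells; signal reports phosphorylation of biotinylated GST-cJun 1-79 at Ser73 with 10 µM ATP; % is scaled to controls: 0 for no effect and ±100 for the full control effect.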 The following applies: JNK3 lysate, c-Jun phosphorylation; series mostly up to 57.1 µM. The method, boiled down: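 qHTS titrations with 15 min compound pre-incubation before adding ATP (10 uM final). Read-out: AlphaScreen of Ser73-phosphorylated biotin-GST-cJun using HepG2 lysate JNK3 activated by IL-1β and TNFα.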

Assay [6] deals with 3',5'-cyclic-AMP phosphodiesterase 4B (Homo sapiens) (UniProt Q07343). The assay is described as follows: qHTS Assay for Inhibitors of PDE-IV (AID 607; active = well fitted activation curve with a large enough effect in the main read-out, with a control signal flat, not every such curve was filed as active; also: % of control where 0% means no effect). The following applies: HEK293 ACTOne CNG channel cells, membrane potential fluorescence; series mostly up to 22.9 µM. The method, boiled down: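 ACTOne HEK293 cells carry a modified cAMP-gated CNG channel and express endogenous PDE4; plated 1000 cells/well, compounds up to 22.9 uM final. Membrane-potential dye fluorescence (ex 535/em 590) was read; parental cells received 10 uM forskolin + 100 uM RO 20-1724.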
Sequence of 3',5'-cyclic-AMP phosphodiesterase 4B (Homo sapiens) (Q07343 whole entry, looked up): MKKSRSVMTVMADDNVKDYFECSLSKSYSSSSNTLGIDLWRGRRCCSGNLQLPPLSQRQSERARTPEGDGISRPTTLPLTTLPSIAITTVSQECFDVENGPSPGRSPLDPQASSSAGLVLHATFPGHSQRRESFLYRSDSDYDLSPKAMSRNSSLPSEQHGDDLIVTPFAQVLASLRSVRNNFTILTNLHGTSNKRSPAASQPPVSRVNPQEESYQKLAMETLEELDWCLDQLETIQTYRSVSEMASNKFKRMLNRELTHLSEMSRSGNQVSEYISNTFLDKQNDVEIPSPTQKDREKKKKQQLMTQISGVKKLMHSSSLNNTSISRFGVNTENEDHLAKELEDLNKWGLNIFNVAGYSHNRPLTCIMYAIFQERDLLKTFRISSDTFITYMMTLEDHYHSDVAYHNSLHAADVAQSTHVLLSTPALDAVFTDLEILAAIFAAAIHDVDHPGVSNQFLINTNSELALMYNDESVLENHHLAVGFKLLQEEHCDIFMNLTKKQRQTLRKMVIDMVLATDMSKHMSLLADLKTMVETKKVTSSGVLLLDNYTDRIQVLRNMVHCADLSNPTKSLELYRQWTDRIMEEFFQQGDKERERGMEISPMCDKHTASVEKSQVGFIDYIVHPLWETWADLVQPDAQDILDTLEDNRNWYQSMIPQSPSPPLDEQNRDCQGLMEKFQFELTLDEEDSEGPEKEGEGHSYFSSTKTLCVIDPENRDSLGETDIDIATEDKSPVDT

Assay [7] is described as follows: qHTS Assay for Lipid Storage Modulators (AID 1519; calls by dose curve). The following applies: Drosophila S3 cells, BODIPY lipid droplet/cell ratio, laser cytometry, cells loaded with oleic acid; for activity change, negative = inhibition: at 57.5 µM (top of the series). In outline: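 Cells seeded at 5,000 per well were treated with compounds over a concentration series and loaded with oleic acid (400 uM, as added). Lipid droplet fluorescence (488 nm excitation, 500-530 nm channel) was read by laser-scanning cytometry and normalized to 20 uM Triacsin C.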

A short description of assay [8]: Primary qHTS for small molecule stabilizers of the endoplasmic reticulum resident proteome: Secreted ER Calcium Modulated Protein (SERCaMP) assay (AID 1508630; active = well fitted curve in the direction sought with a large enough effect; an effect the other way counts as inactive or inconclusive; also: % is scaled to controls: 0 for no effect and ±100 for the full control effect). The following applies: SH-SY5Y GLuc-SERCaMP (Gaussia luciferase released on ER calcium loss) secretion, thapsigargin, luminescence; series mostly up to 38.4 µM. The method, boiled down: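 The SH-SY5Y reporter protocol was run at 3 concentrations up to 38.3 uM (primary) or 11 concentrations (follow-up): 16 h compound, 100 nM thapsigargin for 4 h, then extracellular luciferase luminescence.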

Assay [9] addresses Cytochrome P450 2D6 (Homo sapiens) (UniProt P10635). The assay is described as follows: qHTS Assay for Inhibitors and Substrates of Cytochrome P450 2D6 (AID 891; active = well fitted curve in the direction sought with a large enough effect; an effect the other way counts as inactive or inconclusive; also: potency is read from the fitted curve at half-maximal effect; nearly all actives have a fitted effect of over 60% in size). The following applies: recombinant CYP2D6, luciferin-ME EGE luminescence; series mostly up to 57.1 µM. The method, boiled down:
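Luminescent read-out of luciferin formed by 5 nM human CYP2D6 demethylating 30 uM Luciferin-ME EGE (Km level) over 60 min at room temperature after NADPH regeneration addition. Data normalized to full inhibition by 1.43 uM quinidine.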

Assay [10] has as its target Cytochrome P450 3A4 (Homo sapiens) (UniProt P08684). The assay is described as follows: qHTS Assay for Activators of Cytochrome P450 3A4 (AID 885; active = well fitted curve in the direction sought with a large enough effect; an effect the other way counts as inactive or inconclusive; also: nearly all actives have a fitted effect of over 65% in size). The following applies: recombinant CYP3A4, Luciferin-PPXE luminescence, 60 min; series mostly up to 57.1 µM. The method, boiled down:
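CYP3A4 activity: Luciferin-PPXE O-dealkylation, 25uM substrate, 200mM KPO4, RT throughout. Read-out is luciferase luminescence; higher values reflect activation.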

Assay [11] deals with Cytochrome P450 2C19 (Homo sapiens) (UniProt P33261). The assay is described as follows: qHTS Assay for Inhibitors and Substrates of Cytochrome P450 2C19 (AID 899; active = well fitted curve in the direction sought with a large enough effect; an effect the other way counts as inactive or inconclusive; also: potency is read from the fitted curve at half-maximal effect; nearly all actives have a fitted effect of over 60% in size). The following applies: recombinant CYP2C19, luciferin-H EGE luminescence; series mostly up to 57.1 µM. The method, boiled down: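 5nM enzyme + 10uM Luciferin-H EGE (=KM), 50mM KPO4; cpd pin-transferred, 10 min 37C; NADPH regen, 60 min 37C; stopped w/ luciferin detection reagent, 20 min; luminescence. Normalized to 57uM ketoconazole (AC100).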
Sequence of Cytochrome P450 2C19 (Homo sapiens) (P33261 whole entry, looked up): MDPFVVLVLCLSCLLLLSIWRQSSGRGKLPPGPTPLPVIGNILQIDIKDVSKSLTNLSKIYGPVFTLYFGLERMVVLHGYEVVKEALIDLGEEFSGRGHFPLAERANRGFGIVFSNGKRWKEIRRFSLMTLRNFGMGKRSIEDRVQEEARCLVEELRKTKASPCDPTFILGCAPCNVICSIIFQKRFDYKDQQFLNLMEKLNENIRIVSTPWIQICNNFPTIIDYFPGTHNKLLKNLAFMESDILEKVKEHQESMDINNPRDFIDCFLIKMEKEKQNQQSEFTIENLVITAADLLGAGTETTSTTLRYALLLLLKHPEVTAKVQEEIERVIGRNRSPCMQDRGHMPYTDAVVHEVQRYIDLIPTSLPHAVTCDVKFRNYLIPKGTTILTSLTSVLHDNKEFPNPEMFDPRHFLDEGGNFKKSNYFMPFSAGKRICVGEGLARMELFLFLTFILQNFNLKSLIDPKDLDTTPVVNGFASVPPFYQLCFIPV

Setting [12] is: measured here: cell count channel max response.
Where [13] appears, read: measured here: lipid channel max response.

The structures appear in SMILES notation. Inconclusive results are not listed. Active and inactive are the calls of the source. Unless noted, calls follow the shape of the dose curve; as a rule, active = well fitted curve in either direction with a large enough effect (not every such curve was filed as active); inconclusive = small, poorly fitted or top-dose-only effect, or another doubt; inactive = flat fitted curve, though single readings scatter. Where only a bound is given, the exact number is not on record here.

Sequence of Lysosomal acid glucosylceramidase (Homo sapiens) (P04062 whole entry, looked up): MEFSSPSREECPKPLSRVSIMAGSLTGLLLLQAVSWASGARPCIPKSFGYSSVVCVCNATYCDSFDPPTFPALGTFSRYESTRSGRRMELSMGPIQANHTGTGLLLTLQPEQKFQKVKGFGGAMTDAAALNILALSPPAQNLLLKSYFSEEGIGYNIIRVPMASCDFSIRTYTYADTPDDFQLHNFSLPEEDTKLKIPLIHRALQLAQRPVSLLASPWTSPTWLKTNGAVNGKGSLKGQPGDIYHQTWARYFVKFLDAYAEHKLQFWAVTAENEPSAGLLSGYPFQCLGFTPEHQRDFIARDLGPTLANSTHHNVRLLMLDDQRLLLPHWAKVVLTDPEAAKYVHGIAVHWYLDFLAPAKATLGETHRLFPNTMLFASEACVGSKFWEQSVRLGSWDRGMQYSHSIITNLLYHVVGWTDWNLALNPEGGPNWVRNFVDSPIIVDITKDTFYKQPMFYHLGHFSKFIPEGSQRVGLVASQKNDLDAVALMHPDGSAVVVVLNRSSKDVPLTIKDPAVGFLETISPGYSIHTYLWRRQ
Sequence of Cytochrome P450 3A4 (Homo sapiens) (P08684 whole entry, looked up): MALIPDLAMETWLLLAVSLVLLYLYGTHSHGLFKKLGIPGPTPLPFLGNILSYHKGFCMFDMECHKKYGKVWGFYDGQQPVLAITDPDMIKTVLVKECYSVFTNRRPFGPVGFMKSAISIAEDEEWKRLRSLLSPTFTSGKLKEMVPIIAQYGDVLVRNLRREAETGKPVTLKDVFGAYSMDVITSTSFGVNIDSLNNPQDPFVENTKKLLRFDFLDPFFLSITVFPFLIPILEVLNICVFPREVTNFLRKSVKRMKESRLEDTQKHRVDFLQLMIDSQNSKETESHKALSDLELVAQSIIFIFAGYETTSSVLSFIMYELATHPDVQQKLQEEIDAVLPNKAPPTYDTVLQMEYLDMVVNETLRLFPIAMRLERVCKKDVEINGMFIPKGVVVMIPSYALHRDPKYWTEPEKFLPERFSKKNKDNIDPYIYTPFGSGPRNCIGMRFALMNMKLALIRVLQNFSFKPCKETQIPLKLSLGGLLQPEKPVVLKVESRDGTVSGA
Sequence of Cytochrome P450 2D6 (Homo sapiens) (P10635 whole entry, looked up): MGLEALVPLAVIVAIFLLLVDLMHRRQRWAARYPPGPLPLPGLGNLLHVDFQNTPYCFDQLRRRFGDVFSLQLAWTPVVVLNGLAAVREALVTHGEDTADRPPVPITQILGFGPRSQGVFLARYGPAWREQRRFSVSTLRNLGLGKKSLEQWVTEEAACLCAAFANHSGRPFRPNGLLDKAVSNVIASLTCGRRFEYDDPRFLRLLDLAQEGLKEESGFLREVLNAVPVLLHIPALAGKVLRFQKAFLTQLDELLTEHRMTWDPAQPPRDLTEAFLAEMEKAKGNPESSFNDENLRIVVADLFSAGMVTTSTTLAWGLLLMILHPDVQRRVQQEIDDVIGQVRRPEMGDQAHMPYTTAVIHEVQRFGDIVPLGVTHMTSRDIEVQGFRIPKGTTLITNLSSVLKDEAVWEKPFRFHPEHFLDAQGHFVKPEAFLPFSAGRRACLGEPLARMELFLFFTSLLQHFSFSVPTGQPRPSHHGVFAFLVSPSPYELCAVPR

Turning to `O=C(c1cc(C(F)(F)F)cc(C(F)(F)F)c1)N1CCC2(CCN(Cc3ccncc3)CC2)CC1`, the Potency in assay [1] is > 11.4 µM (inactive); in [4], > 46 µM (inactive). Further, the activity change, negative = inhibition in assay [2] is -22.8% (inactive); in assay [7], 3.65% (inactive). In [3], the activity, negative = inhibition was 6.58% (inactive). Further, the Potency result in assay [5] and in [6] was “inactive” each time. Moreover, the max response in assay [7] (setting [12]) turned out to be 7.35%; in [7] (setting [13]) it was 10.5%. In addition, in [8], the result was inactive.

Consider `COc1ccc(C(=O)N2CCC3(CCCN(Cc4ccc(C#N)cc4)C3)CC2)cc1`, for which the results for the Potency in assay [1] and in [4] were > 11.4 µM (inactive) and > 46 µM (inactive), respectively. Besides, the results for the activity change, negative = inhibition in assay [2] and in [7] were 16.7% (inactive) and -2.89% (inactive), respectively. Besides, the activity, negative = inhibition in [3] is 2.1% (inactive). Moreover, the Potency result in [5] and in assay [6] was “inactive” in each case. Besides, the max response is -1.58% in assay [7] (setting [12]) and -2.86% in [7] (setting [13]). Besides, in assay [8], the outcome was inactive.

Take `COc1ccccc1CN1CCCC2(CCN(C(C)=O)CC2)C1`: the Potency in assay [1] was > 11.4 µM (inactive); in assay [4] it was > 46 µM (inactive); in [9], 3.16 µM (active). Further, the activity change, negative = inhibition in assay [2] is 0.608% (inactive); in [7], 0.567% (inactive). In addition, the activity, negative = inhibition in assay [3] is 9.98% (inactive). Also, the Potency entry in assay [5] and in assay [6] was “inactive” each time. Moreover, the max response in assay [7] (setting [12]) turned out to be 7.93%; in assay [7] (setting [13]), 13%. The result in assay [8] was inactive.

Regarding `O=C(c1cc(C(F)(F)F)cc(C(F)(F)F)c1)N1CCC2(CCCN(Cc3ccccc3)C2)CC1`, the values for the Potency in assay [1] and in assay [4] were > 11.4 µM (inactive) and > 46 µM (inactive), respectively. Also, the activity change, negative = inhibition in assay [2] is 15.8% (inactive); in assay [7], -0.673% (inactive). For the same compound, the activity, negative = inhibition in [3] was -0.518% (inactive). The Potency result in assay [5] and in assay [6] was “inactive” in each case. Besides, the max response in assay [7] (setting [12]) was 4.9%; in assay [7] (setting [13]), 5.21%. Further, the result in [8] was inactive.

As to `N#Cc1cccc(NC(=O)N2CC3(CCN(C(=O)c4cc(C(F)(F)F)cc(C(F)(F)F)c4)CC3)C2)c1`, the Potency in assay [1] was > 11.4 µM (inactive); in assay [4] it was > 46 µM (inactive); in [11] it was 0.631 µM (active). In addition, the figures for the activity change, negative = inhibition in assay [2] and in [7] were -13.9% (inactive) and -0.946% (inactive), respectively. Further, the activity, negative = inhibition in assay [3] was -7.2% (inactive). For the same compound, the Potency result in [5], in [6] and in assay [10] was “inactive” in each case. The max response turned out to be 14% in assay [7] (setting [12]) and 14.4% in assay [7] (setting [13]). In addition, the result in assay [8] was inactive.

With `COCC(=O)N1CCC2(CCN(Cc3ccccc3)CC2)CC1`, the Potency was > 11.4 µM (inactive) in assay [1] and > 46 µM (inactive) in [4]. The activity change, negative = inhibition was -10.9% (inactive) in [2] and 1.52% (inactive) in assay [7]. Moreover, the activity, negative = inhibition in assay [3] was -3.84% (inactive). For the same compound, the Potency entry in [5] and in assay [6] was “inactive” each time. The max response turned out to be 2.79% in [7] (setting [12]) and 9.37% in assay [7] (setting [13]). Also, in assay [8], the result was inactive.

As to `COCC(=O)N1CCC2(CCCN(c3ccncc3)C2)CC1`, the Potency in assay [1] was > 11.4 µM (inactive); in assay [4], > 46 µM (inactive). In addition, the values for the activity change, negative = inhibition in assay [2] and in assay [7] were 3.93% (inactive) and 3.88% (inactive), respectively. Also, the activity, negative = inhibition in assay [3] is -8.03% (inactive). In addition, the Potency result in [5], in [6] and in [10] was “inactive” in each case. In addition, the results for the max response in [7] (setting [12]) and in assay [7] (setting [13]) were -7.49% and 0.42%, respectively. Moreover, the result in [8] was inactive.

As for `COc1ccccc1CN1CCCC2(CCN(S(=O)(=O)c3ccccc3)CC2)C1`, the Potency in [1] was > 11.4 µM (inactive); in [4], > 46 µM (inactive). Further, the figures for the activity change, negative = inhibition in assay [2] and in assay [7] were 0.799% (inactive) and 0.969% (inactive), respectively. Moreover, in [3], the activity, negative = inhibition was 1.94% (inactive). Also, the Potency entry in [5] and in [6] was “inactive” each time. Further, the max response was -4.49% in [7] (setting [12]) and 1.25% in assay [7] (setting [13]). Further, in assay [8], the outcome was inactive.
